The values that follow come from the supplement of paper PMC13380429.

Test [1] deals with Vero E6 infected with SARS-CoV-2. The experiment in a line: morphology score (similarity to uninfected cells); higher = more like uninfected cells. Conditions: 24 h.
Test [2] has the same test system. The experiment in a line: SARS-CoV-2 infection rate relative to infected DMSO; higher = more infection, active = 60 or less. Conditions: 24 h.

Consider `O=C(CN1CCN(Cc2ccc3c(c2)OCO3)CC1)N1c2ccccc2Sc2ccccc21` [fenoverine] (10 µM), for which the morphology score in test [1] stood at 0.02. In addition, the SARS-CoV-2 infection rate in test [2] was 110% (inactive).

In test [1], `O=C1NC(=O)C(c2ccccc2[N+](=O)[O-])=C1Nc1ccc(O)c(Cl)c1` (10 µM) showed a morphology score of -0.00184. Moreover, the SARS-CoV-2 infection rate in test [2] was 114% (inactive).

Consider `CN(C)[C@@H]1C(O)=C(C(N)=O)C(=O)[C@@]2(O)C(O)=C3C(=O)c4c(O)ccc(Cl)c4[C@@H](O)[C@H]3C[C@@H]12` [demeclocycline] (10 µM), for which the morphology score in test [1] amounted to 0.0306. The SARS-CoV-2 infection rate in test [2] is 96% (inactive).

Turning to `CC12CCC(CC1=O)C2(C)C` (stereo not drawn) [camphor-(+)] (10 µM), the morphology score in test [1] is 0.101. Also, the SARS-CoV-2 infection rate in test [2] was 107% (inactive).

As for `O=P(O)(O)C(O)(Cn1ccnc1)P(=O)(O)O` [zoledronic-acid] (10 µM), in test [1], the morphology score turned out to be 0.0372. In addition, the SARS-CoV-2 infection rate in test [2] was 116% (inactive).

Take `Clc1ccc(-c2nc3sccn3c2/C=N/OCc2ccc(Cl)c(Cl)c2)cc1` (10 µM): the morphology score in test [1] turned out to be 0.00562. Besides, the SARS-CoV-2 infection rate in test [2] was 107% (inactive).

Molecule `CCNC(=O)C[C@@H]1N=C(c2ccc(Cl)cc2)c2cc(OC)ccc2-n2c(C)nnc21` (10 µM) displayed a morphology score in test [1] of -0.0652. For the same molecule, in test [2], the SARS-CoV-2 infection rate is 106% (inactive).

Consider `COC1=C[C@@H]2[C@@H]3Cc4ccc(OC)c(O)c4[C@]2(CCN3C)CC1=O` [sinomenine] (10 µM), for which the morphology score in test [1] stood at 0.141. In test [2], the SARS-CoV-2 infection rate is 122% (inactive).

As for `Cc1ccc(C)c(OCCCC(C)(C)C(=O)O)c1` [gemfibrozil] (10 µM), the morphology score in test [1] is -0.0506. Further, the SARS-CoV-2 infection rate in test [2] is 98.5% (inactive).

In turn, `CN(C)CCN1C(=O)c2cccc3cc(N)cc(c23)C1=O` [amonafide] (0.833333 µM) displayed a morphology score in test [1] of 0.15. Also, the SARS-CoV-2 infection rate in test [2] was 102% (inactive).

Take `CCC[C@H]1C(=O)N2C(N(C)C)=Nc3ccc(C)cc3N2C1=O` [azapropazone] (10 µM): the morphology score in test [1] was determined as 0.165. Besides, the SARS-CoV-2 infection rate in test [2] is 94% (inactive).

`CCCCCC(O)CCCC(=O)O` (stereo not drawn) (10 µM) came in with a morphology score in test [1] of 0.00301. In test [2], the SARS-CoV-2 infection rate was 103% (inactive).

The molecule `CCOC(=O)CCNc1cc(N2CCc3ccccc3CC2)nc(-c2ccccn2)n1` (0.833333 µM) came in with a morphology score in test [1] of -0.0369. Also, the SARS-CoV-2 infection rate in test [2] is 116% (inactive).

In turn, `Nc1nc2c(ncn2COCCO)c(=O)[nH]1` [acyclovir] (10 µM) displayed a morphology score in test [1] of 0.109. For the same molecule, the SARS-CoV-2 infection rate in test [2] is 104% (inactive).

As for `COc1ccc2ccc(=O)oc2c1CC=C(C)C` [osthol] (10 µM), in test [1], the morphology score came to 0.243. Further, the SARS-CoV-2 infection rate in test [2] is 107% (inactive).

Take `CNC(=O)c1cccc(-c2ccc3c(N4CCOC[C@@H]4C)nc(N4CCOC[C@@H]4C)nc3n2)c1` (10 µM): the morphology score in test [1] was -0.219. Further, in test [2], the SARS-CoV-2 infection rate is 108% (inactive).

On to `N[C@@H](Cc1cc(CP(=O)(O)O)cc(-c2ccccc2Cl)c1)C(=O)O` (10 µM), for which the morphology score in test [1] is 0.0155. The SARS-CoV-2 infection rate in test [2] was 97.5% (inactive).

As for `C[C@]12N[C@H](Cc3ccccc31)c1ccccc12` [dizocilpine-(-)] (10 µM), the morphology score in test [1] was found to be 0.247. The SARS-CoV-2 infection rate in test [2] was 106% (inactive).

In test [1], `CCOC(=O)[C@H](CCc1ccccc1)N[C@@H](C)C(=O)N(CC(=O)O)C1Cc2ccccc2C1` [delapril] (10 µM) registered a morphology score of -0.0271. For the same molecule, in test [2], the SARS-CoV-2 infection rate is 108% (inactive).

`CN(Cc1ccccc1)C(=O)[C@H](Cc1ccc2ccccc2c1)NC(=O)[C@@H]1CCCN1C(=O)Nc1ccccc1[N+](=O)[O-]` (10 µM) came in with a morphology score in test [1] of 0.00351. Also, the SARS-CoV-2 infection rate in test [2] was 108% (inactive).

`C1=C2CCCN[C@H]2[C@@H]2C[C@H]1[C@H]1CCCCN1C2` [aloperine] (10 µM) returned a morphology score in test [1] of 0.199. For the same molecule, the SARS-CoV-2 infection rate in test [2] is 102% (inactive).

Molecule `CC(C)(C)NCC(O)CSc1nc(-c2ccc(C(N)=O)s2)cs1` (stereo not drawn) [arotinolol] (10 µM) returned a morphology score in test [1] of 0.0582. Also, the SARS-CoV-2 infection rate in test [2] was 106% (inactive).

For the molecule `COc1ccc(O)cc1` [mequinol] (10 µM), the morphology score in test [1] was -0.0349. Besides, the SARS-CoV-2 infection rate in test [2] was 105% (inactive).

In test [1], `O=C(CCCN1CCC2(CC1)C(=O)N(Cc1cccc(F)c1)CN2c1ccccc1)c1ccc(F)cc1` [3'-fluorobenzylspiperone] (0.833333 µM) showed a morphology score of 0.325. Moreover, in test [2], the SARS-CoV-2 infection rate was 103% (inactive).

On to `Oc1ccc(Cl)c2cccnc12` [cloxyquin] (10 µM), for which the morphology score in test [1] is -0.13. In addition, in test [2], the SARS-CoV-2 infection rate is 109% (inactive).

`CNCCC=C1c2ccccc2C=Cc2ccccc21` [norcyclobenzaprine] (10 µM) displayed a morphology score in test [1] of 0.314. For the same molecule, the SARS-CoV-2 infection rate in test [2] is 81% (inactive).

`CCN(Cc1ccc(Cl)nc1)/C(=C/[N+](=O)[O-])NC` [nitenpyram] (10 µM) showed a morphology score in test [1] of 0.0591. Also, the SARS-CoV-2 infection rate in test [2] was 101% (inactive).

Molecule `CCCC[C@]1(CC)CS(=O)(=O)c2cc(CNC(CC(=O)O)CC(=O)O)c(OC)cc2[C@@H](c2ccccc2)N1` (10 µM) came in with a morphology score in test [1] of 0.0912. Also, the SARS-CoV-2 infection rate in test [2] was 90.5% (inactive).

The molecule `CC(=O)[C@H]1CC[C@H]2[C@@H]3CC[C@H]4C[C@H](O)CC[C@]4(C)[C@H]3CC[C@]12C` [allopregnanolone] (10 µM) registered a morphology score in test [1] of 0.0997. In test [2], the SARS-CoV-2 infection rate is 103% (inactive).
